Test results published in PubChem BioAssay AID1508636 (National Center for Advancing Translational Sciences (NCATS), 2021).
Records with an inconclusive call do not appear. Unmarked numbers belong to inactive results. The source made the active and inactive calls. Calls come from the whole dose curve; as a rule, active = well fitted inhibition curve with a large enough effect; inconclusive = small, poorly fitted or top-dose-only effect; inactive = flat fitted curve, though single readings scatter. *1 amine or outer side, *2 acyl side, *3 side chain or, on linkers, in order; H or OH if unused. Where a SMILES comes first, the peptide text is derived from it. Bridges are numbered along the chain shown (N, C = ends). Roman numbers before positions name the chains, in order. [ ]: non-standard residue; d: D form. The star is where a group is joined. ξ: configuration not given here. Actinocin(9to1) = Cc1c2oc3c(C)ccc(C(=O)[*:1])c3nc-2c(C(=O)[*:2])c(N)c1=O; ξNMeV = CNC(C(=O)O)C(C)C; Cbz = O=C(OCc1ccccc1)*; Nva = CCC[CH](N)C(=O)O; ξV = CC(C)C(N)C(=O)O; Sar = CNCC(=O)O

Target: ATP-dependent translocase ABCB1 (Homo sapiens) (UniProt P08183)
Test: qHTS for characterization and localization of zebrafish homologs of the human ABCB1 multidrug transporter: P-gp overexpressing MDR-19 cells
Conditions: MDR-19 cells overexpressing P-gp, CellTiter-Glo luminescence viability, 72 h; series mostly up to 46.1 µM; activity change, negative = inhibition: at the top concentration
From the text: The zebrafish has emerged as a potential model to study the blood-brain barrier (BBB) given its similarities with mammalian systems. However, little information has been available with regard to homologous ATP-binding cassette transporters expressed at the zebrafish BBB. Two transporters that are highly expressed at the human BBB are P-glycoprotein (P-gp, encoded by the ABCB1 gene) and ABCG2 (encoded by the ABCG2 gene). In this study, we focus on characterization of P-gp homologs in the zebrafish, which has two genes that are homologous to human ABCB1 - abcb4 and abcb5. We generated stably-transfected cell lines to determine their substrate specificities. […] Zebrafish abcb4 also colocalized with claudin 5 expression in brain endothelial cells.
A high-throughput screen was performed as previously described on empty vector transfected cells, P-gp-overexpressing MDR-19 cells and cells transfected with full-length zebrafish abcb4 (ZF Abcb4) or abcb5 (ZF Abcb5). Briefly, cells were plated into 1536-well plates at a density of 500 cells/well in 5 uL media. P-gp substrate compounds (approximately 90) selected from our previous study were then added at varying concentrations using a 1536-head pin tool (Kalypsis, San Diego, CA) and plates were incubated at 37C in 5% CO2 for 72 h. CellTiter-Glo reagent (Promega) was dispensed into the wells, incubated for 5 min and luminescence was read on a ViewLux instrument (Perkin-Elmer).
Cytotoxic compounds were defined as those that yielded a curve class of -1.1, -1.2, -2.1, -2.2, -2.3, or -2.4, a maximum response of >50% and an AC50 of < 10 uM. All compounds from screening analysis were tested in Vector (empty vector control), MDR-19 (P-gp overexpressing), zebrafish abcb4 (ZF Abcb4) and abcb5 (ZF Abcb5) expression cell lines.
1. Tobie D Lee, Olivia W Lee, Kyle R Brimacombe, Lu Chen, Rajarshi Guha, Sabrina Lusvarghi, Bethilehem G Tebase, Carleen Klumpp-Thomas, Robert W Robey, Suresh V Ambudkar, Min Shen, Michael M Gottesman, Matthew D Hall. A High-Throughput Screen of a Library of Therapeutics Identifies Cytotoxic Substrates of P-glycoprotein. Mol Pharmacol. 2019, Nov;96(5):629-640.

ATP-dependent translocase ABCB1 (Homo sapiens), sequence (P08183 whole entry, looked up): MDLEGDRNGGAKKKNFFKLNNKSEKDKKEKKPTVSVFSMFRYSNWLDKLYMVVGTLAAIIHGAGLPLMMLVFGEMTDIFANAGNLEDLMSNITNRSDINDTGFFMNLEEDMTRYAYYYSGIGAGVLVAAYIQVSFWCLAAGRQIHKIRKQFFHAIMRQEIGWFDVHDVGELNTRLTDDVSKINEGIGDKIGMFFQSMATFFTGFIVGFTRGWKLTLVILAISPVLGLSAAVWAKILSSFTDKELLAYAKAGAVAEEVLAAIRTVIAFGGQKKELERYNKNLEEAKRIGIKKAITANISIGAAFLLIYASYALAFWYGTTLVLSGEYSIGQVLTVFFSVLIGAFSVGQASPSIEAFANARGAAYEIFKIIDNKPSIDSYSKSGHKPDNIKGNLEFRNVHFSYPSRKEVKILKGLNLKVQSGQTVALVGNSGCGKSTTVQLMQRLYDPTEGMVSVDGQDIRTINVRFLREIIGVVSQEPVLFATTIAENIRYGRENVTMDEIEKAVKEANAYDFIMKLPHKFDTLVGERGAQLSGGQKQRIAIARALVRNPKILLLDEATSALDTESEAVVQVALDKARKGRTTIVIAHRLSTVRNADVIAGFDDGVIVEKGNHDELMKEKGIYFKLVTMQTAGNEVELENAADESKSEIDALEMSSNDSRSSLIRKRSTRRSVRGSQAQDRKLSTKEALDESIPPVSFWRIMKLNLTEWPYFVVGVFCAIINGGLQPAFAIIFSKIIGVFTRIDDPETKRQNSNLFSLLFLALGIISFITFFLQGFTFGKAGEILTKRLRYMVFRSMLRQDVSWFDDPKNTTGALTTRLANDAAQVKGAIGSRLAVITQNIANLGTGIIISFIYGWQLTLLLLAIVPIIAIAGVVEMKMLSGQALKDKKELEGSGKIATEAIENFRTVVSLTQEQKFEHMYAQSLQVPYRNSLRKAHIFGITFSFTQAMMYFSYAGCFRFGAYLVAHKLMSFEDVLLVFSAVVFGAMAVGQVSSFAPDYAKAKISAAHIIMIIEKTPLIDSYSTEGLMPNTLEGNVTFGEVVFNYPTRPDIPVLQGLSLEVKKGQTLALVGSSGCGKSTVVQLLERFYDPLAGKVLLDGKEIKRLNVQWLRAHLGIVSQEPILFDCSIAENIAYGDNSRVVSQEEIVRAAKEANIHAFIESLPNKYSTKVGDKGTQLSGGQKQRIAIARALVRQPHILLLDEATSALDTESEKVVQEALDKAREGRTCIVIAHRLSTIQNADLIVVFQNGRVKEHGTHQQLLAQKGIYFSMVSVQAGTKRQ

SMILES | Potency | activity change, negative = inhibition
CC(=O)C1(O)Cc2c(O)c3c(c(O)c2C(OC2CC(N)C(O)C(C)O2)C1)C(=O)c1c(O)cccc1C3=O (stereo not given) | 0.148 µM (active) | –
COc1cc(N2CCC(O)CC2)ccc1Nc1nc(Nc2ccccc2S(=O)(=O)C(C)C)c2[nH]cnc2n1 | – | -15.7%
COc1cc(C(=O)NC2CCN(C)CC2)ccc1Nc1ncc2c(n1)N(C1CCCC1)CC(F)(F)C(=O)N2C | 3.32 µM (active) | –
C=C1CO[C@@]2(O[C@H]3CC4C5CC=C6C[C@@H](O)C[C@@H](O[C@@H]7OC[C@H](O)[C@H](O[C@@H]8OC[C@@H](O)[C@H](O)[C@H]8O)[C@H]7O[C@@H]7O[C@@H](C)[C@H](OC(C)=O)[C@@H](OC(C)=O)[C@H]7OC(C)=O)[C@]6(C)C5CC[C@]4(C)[C@@H]3[C@@H]2C)[C@@H](O)[C@H]1OC1OC(C)C(O)C(O)C1O (stereo not given in full) | – | 3.31% [at 8.96 µM]
CCCC(C=O)NC(=O)C(CC(C)C)NC(=O)C(CC(C)C)NC(=O)OCc1ccccc1 (stereo not drawn) (Cbz-Leu-Leu-[Nva]-aldehyde; configuration not given here) | 4.18 µM (active) | –
CCN1CCN(Cc2ccc(NC(=O)Nc3ccc(Oc4cc(NC)ncn4)cc3)cc2C(F)(F)F)CC1 | – | 4.09%
COc1ccc(CC2C(=O)NC(C)C(=O)N(C)C3Cc4ccc(cc4)Oc4cc(ccc4OC4OC(CO)C(O)C(O)C4O)CC(C(=O)NC(C)C(=O)NC(C)C(=O)N2C)N(C)C3=O)cc1 (stereo not given) | – | -8.38% [at 15.2 µM]
CN(C)C1CCN(C(=O)c2ccc(NC(=O)Nc3ccc(-c4nc(N5CCOCC5)nc(N5CCOCC5)n4)cc3)cc2)CC1 | – | 4.04%
CN(C)c1ccc(C(=C2C=CC(=[N+](C)C)C=C2)c2ccc(N(C)C)cc2)cc1 | 4.69 µM (active) | –
CC(C)(C)c1cnc(CSc2cnc(NC(=O)C3CCNCC3)s2)o1 | 24.1 µM (active) | –
COc1cc2ncn(-c3cc(OCc4ccccc4C(F)(F)F)c(C(N)=O)s3)c2cc1OC | 5.4 µM (active) | –
C#CCN(Cc1cc2c(=O)n(C)c(CN3CCN(C)CC3)nc2cc1Cl)c1ccc(C(=O)NCc2cccnc2)cc1 | – | -24.7%
CC(=O)O[C@@H]1C[C@H](O)[C@@]23CO[C@@H](O)C1(C)[C@@H]2C[C@@H](O)[C@]1(C)[C@@H]3C(=O)[C@H](OC(C)=O)[C@@]2(C)[C@H](c3ccoc3)C[C@H]3O[C@]321 | 3.72 µM (active) | –
O=C(NC1CCNCC1)c1[nH]ncc1NC(=O)c1c(Cl)cccc1Cl | – | -24%
CC(C)CC(=O)Nc1n[nH]c2c1CN(C(=O)C1CCN(C)CC1)C2(C)C | – | -14.7%
C[C@@H]1O[C@@H](O[C@H]2[C@@H](OC(=O)[C@]34CCC(C)(C)CC3C3=CCC5[C@@]6(C)C[C@H](O)[C@H](O[C@@H]7O[C@H](CO)[C@@H](O)[C@H](O)[C@H]7O[C@@H]7OC[C@@H](O)[C@H](O)[C@H]7O)[C@@](C)(C(=O)O)C6CC[C@@]5(C)[C@]3(C)CC4)OC[C@H](O)[C@@H]2O)[C@H](O)[C@H](O)[C@H]1O[C@@H]1OC[C@@H](O)[C@H](O)[C@H]1O (stereo not given in full) | – | -1.44% [at 8.96 µM]
COC[C@H](NC(=O)c1cnc(C)s1)C(=O)N[C@@H](COC)C(=O)N[C@@H](Cc1ccccc1)C(=O)[C@@]1(C)CO1 | 0.59 µM (active) | –
CC[C@@H]1C(=O)N(C)c2cnc(Nc3ccc(C(=O)NC4CCC(N5CCN(CC6CC6)CC5)CC4)cc3OC)nc2N1C(C)C (stereo not given in full) | 2.35 µM (active) | –
Cc1[nH]c2ccccc2c1CCNCc1ccc(/C=C/C(=O)NO)cc1 | 1.32 µM (active) | –
COc1cc2c(NC3CCN(C(C)C)CC3)nc(N3CCCN(C)CC3)nc2cc1OCCOCCN(C)C | – | -8.95%

SMILES | Potency | activity change, negative = inhibition
C=CCNC1=C2CC(C)CC(OC)C(O)C(C)/C=C(\C)C(OC(N)=O)C(OC)/C=C/C=C(\C)C(=O)NC(=CC1=O)C2=O (stereo not given) | 10.5 µM (active) | –
CC(NCc1ccc2c(c1)nc(NC(=O)c1ccc(-c3cn[nH]c3)s1)n2CC(C)(C)O)C(C)(C)C (stereo not given) | 2.96 µM (active) | –
CC1(C)CC(NC(=O)C(=O)Nc2ccc(Br)cc2)CC(C)(C)N1 | – | -6.87%
COc1cccc2c1C(=O)c1c(O)c3c(c(O)c1C2=O)C[C@@](O)(C(=O)CO)C[C@H]3O[C@H]1C[C@H](N)[C@@H](O)[C@H](C)O1 | 11.8 µM (active) | –
CN(C)C/C=C/C(=O)Nc1cccc(C(=O)Nc2ccc(Nc3nccc(-c4cccnc4)n3)cc2)c1 | – | -8.41%
Cc1ccc(-c2ncn(-c3ccc(Nc4nccc(-c5cccc(N6CCOCC6)c5)n4)cc3)n2)cn1 | 3.72 µM (active) | –
CC(C)C[C@H](NC(=O)[C@H](CCc1ccccc1)NC(=O)CN1CCOCC1)C(=O)N[C@@H](Cc1ccccc1)C(=O)N[C@@H](CC(C)C)C(=O)[C@@]1(C)CO1 | 0.743 µM (active) | –
CO[C@H]1/C=C/C=C/C=C/C[C@H](OC(=O)[C@@H](C)NC(=O)C2CCCCC2)[C@H](C)[C@@H](O)/C(C)=C/CCc2cc(O)cc(c2)NC(=O)C1 | – | -13.5% [at 15.2 µM]
COC(C(=O)N1Cc2[nH]nc(NC(=O)c3ccc(N4CCN(C)CC4)cc3)c2C1)c1ccccc1 (stereo not given) | – | -7.32%
CCC(C)C(=O)OC1CC(O)C23C4OCC5(C(O)CC2C1(C)C(O)O4)C3C(=O)C(O)C1(C)C(O)(c2ccoc2)CC2OC251 (stereo not given) | – | 3.34% [at 15.2 µM]
CCN(CC)Cc1ccc(C(=O)N(CCc2ccccc2OC)[C@@H]2CCNC2)cc1 | – | 0.0961%
Cc1cc(Nc2cc(NC(=O)c3c(Cl)cccc3Cl)ccn2)nc(N)n1 | 13.2 µM (active) | –
CN(C)C1CCN(C(=O)c2ccc(NC(=O)Nc3nc(N4CCOCC4)nc(N4CCOCC4)n3)cc2)CC1 | – | 2.28%
CN(c1ncccc1CNc1nc(Nc2ccc3c(c2)CC(=O)N3)ncc1C(F)(F)F)S(C)(=O)=O | 18.7 µM (active) | –
CCS(=O)(=O)c1cccc(-c2cc(C(=O)NC3CCN(C)CC3)c(C)c3[nH]c4ncc(C)cc4c23)c1 | – | -8.71%
Cc1ccc(C(=O)N(CCCN)C(c2nc3cc(Cl)ccc3c(=O)n2Cc2ccccc2)C(C)C)cc1 (stereo not given) | 14.8 µM (active) | –
Cc1c2oc3c(C)ccc(C(=O)N[C@@H]4C(=O)NC(C(C)C)C(=O)N5CCC[C@H]5C(=O)N(C)CC(=O)N(C)C(C(C)C)C(=O)O[C@@H]4C)c3nc-2c(C(=O)N[C@@H]2C(=O)NC(C(C)C)C(=O)N3CCC[C@H]3C(=O)N(C)CC(=O)N(C)C(C(C)C)C(=O)O[C@@H]2C)c(N)c1=O (stereo not given in full) (I: T[ξV]P[Sar][ξNMeV] / II: T[ξV]P[Sar][ξNMeV]; ester I:1-I:C, II:1-II:C; linker I:N-II:N via Actinocin(9to1)) | 0.469 µM (active) | –
CCCCc1nc2cc(C=CC(=O)NO)ccc2n1CCN(CC)CC | 5.26 µM (active) | –
O=C(NC1CC1)c1cccc(-c2ccc3c(NC(=O)C4CC4)n[nH]c3c2)c1 | – | -21.2%
C[C@@]12O[C@@H](C[C@]1(O)CO)n1c3ccccc3c3c4c(c5c6ccccc6n2c5c31)CNC4=O | 8.33 µM (active) | –
